# PubChem BioAssay (Tox21)
# Records with an inconclusive call do not appear. Where a call stands in place of a potency, no number is given. The source made the active and inactive calls. Unless noted, the call rests on the fitted dose curve; in most records, active means well fitted curve in the direction sought with a large enough effect in the repeat runs; inconclusive means weak or mixed curves; inactive means no such curve, though single readings can be large; an effect the other way counts as inactive or inconclusive.
# Experiments:
# [1] = qHTS assay to identify small molecule agonists of the androgen receptor (AR) signaling pathway in the presence of an antagonist - cell viability counter screen (AID 1259379);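 further: MDA-kb2 human breast cancer cells carrying an MMTV luciferase reporter; series mostly up to about 92 µM; nearly all actives have a fitted effect of over 25% in size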
# Summary of the method: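 Fluorescence from CellTiter-Fluor, added after 15 hr and read 1 hr later, gave cell viability. Cells were MDA-kb2 exposed to compounds (15 concentrations) in the presence of 3.0uM nilutamide at 37C, 0% CO2.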
# [2] = qHTS assay to identify small molecule agonists of the estrogen receptor beta (ER-beta) signaling pathway - cell viability counter screen (AID 1259380); further: nearly all actives have a fitted effect of over 30% in size; further: potency means the concentration at half of the fitted maximal effect
# Summary of the method: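 Same-well viability counter screen. Cells: ER-beta-UAS-bla HEK293T, plated 6 hr before compound, in 2% charcoal-stripped FBS. Compound exposure 16 hr, 37C; viability by CellTiter-Glo luminescence after 30 min at room temperature.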
# [3] = qHTS assay to identify small molecule antagonists of the estrogen receptor beta (ER-beta) signaling pathway - cell viability counter screen (AID 1259382); further: series mostly up to about 92 µM; nearly all actives have a fitted effect of over 55% in size
# Summary of the method: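 Following a 6 hr plating period, HEK293T cells carrying a UAS-driven beta-lactamase reporter under ER-beta control received compounds and 1nM E2 (final). After 16 hr at 37C and 2 hr substrate loading, CellTiter-Glo luminescence indicated viability.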
# [4] = qHTS assay to identify small molecule agonists of the estrogen receptor alpha (ER-alpha) signaling pathway in the presence of an antagonist - cell viability counter screen (AID 1259386);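 further: series mostly up to about 92 µM; cells exposed to compounds for 22 h at 37 °C before the viability read; nearly all actives have a fitted effect of over 30% in size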
# Summary of the method: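 Cells are starved of estrogens for 5 days in charcoal-stripped serum, seeded for 24hr and co-treated with ICI-182,780 (10.0nM final) and test compounds. After 22hr at 37C, viability is read as CellTiter-Fluor fluorescence.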
# [5] = molecular target: Progesterone receptor (Homo sapiens) (UniProt P06401); test: qHTS assay to identify small molecule antagonists of the progesterone receptor (PR) signaling pathway (AID 1346795; active means well fitted inhibition curve with a large enough effect in the signal ratio in the repeat runs, not every such curve was filed as active; the % refers to the signal ratio; further: potency means the concentration at half of the fitted maximal effect)
# Sequence of Progesterone receptor (Homo sapiens) (P06401 whole entry, looked up): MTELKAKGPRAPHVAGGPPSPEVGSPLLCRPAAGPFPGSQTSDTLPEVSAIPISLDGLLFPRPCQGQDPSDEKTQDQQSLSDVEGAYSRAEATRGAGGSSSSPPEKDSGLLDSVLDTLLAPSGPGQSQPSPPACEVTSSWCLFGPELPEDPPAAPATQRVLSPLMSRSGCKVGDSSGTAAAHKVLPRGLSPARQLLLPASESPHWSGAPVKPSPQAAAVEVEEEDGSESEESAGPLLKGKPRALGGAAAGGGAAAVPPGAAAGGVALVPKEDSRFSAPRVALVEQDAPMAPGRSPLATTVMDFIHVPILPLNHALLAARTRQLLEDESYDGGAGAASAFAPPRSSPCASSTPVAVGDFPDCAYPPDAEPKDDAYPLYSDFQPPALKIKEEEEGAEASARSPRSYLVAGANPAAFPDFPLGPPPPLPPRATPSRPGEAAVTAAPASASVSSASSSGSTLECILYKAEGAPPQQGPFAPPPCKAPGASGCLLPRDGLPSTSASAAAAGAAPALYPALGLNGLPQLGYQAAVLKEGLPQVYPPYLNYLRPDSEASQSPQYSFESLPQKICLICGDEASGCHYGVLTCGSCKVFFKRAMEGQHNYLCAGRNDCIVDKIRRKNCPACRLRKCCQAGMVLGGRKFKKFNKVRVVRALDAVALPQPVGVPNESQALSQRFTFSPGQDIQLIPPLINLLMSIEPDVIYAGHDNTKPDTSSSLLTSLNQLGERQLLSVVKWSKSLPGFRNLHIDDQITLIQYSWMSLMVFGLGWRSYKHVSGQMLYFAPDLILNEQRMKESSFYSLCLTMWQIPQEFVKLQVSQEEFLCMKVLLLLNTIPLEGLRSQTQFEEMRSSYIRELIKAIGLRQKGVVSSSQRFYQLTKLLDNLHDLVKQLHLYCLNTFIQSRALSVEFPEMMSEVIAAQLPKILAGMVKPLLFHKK
# Summary of the method: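 HEK293T PR-UAS-bla reporter cells in charcoal-stripped serum (2%) received compound after a 6 hr settling period, followed by R5020 agonist at 1 nM final; 16 hr incubation preceded the FRET substrate step and fluorescence measurement.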
# [6] = qHTS assay to identify small molecule antagonists of the TGF-beta/Smad signaling pathway - cell viability counter screen (AID 1346824); further: nearly all actives have a fitted effect of over 50% in size
# Summary of the method: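 SBE-bla HEK 293T cells, incubated overnight, then compound plus 0.25 ng/mL TGF-beta1 (stock added) for 5 hr at 37 C. Viability was read in the same wells by CellTiter-Glo luminescence after 30 min at room temperature.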
# [7] = qHTS assay to identify small molecule agonists of the TGF-beta/Smad signaling pathway - cell viability counter screen (AID 1346829); further: top concentration of the series differs between compounds; nearly all actives have a fitted effect of over 45% in size
# Summary of the method: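 Same-well cytotoxicity: CellTiter-Glo added after the 2 hr room-temperature beta-lactamase substrate step, luminescence measured 30 min later; cells had 5 hr of compound at 37 C.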
# [8] = qHTS assay to identify small molecule agonists of the TGF-beta/Smad signaling pathway (AID 1346859; active means well fitted activation curve with a large enough effect in the signal ratio in the repeat runs, not every such curve was filed as active; the % refers to the signal ratio; further: series mostly up to about 77 µM)
# Summary of the method: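 Smad-responsive beta-lactamase reporter cells (HEK 293T) received compounds from DMSO stocks after overnight attachment, were incubated 5 hr, then treated 2 hr with FRET substrate before dual-emission fluorescence measurement (405 nm excitation).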
# [9] = molecular target: Estrogen receptor (Homo sapiens) (UniProt P03372); test: qHTS assay to identify small molecule agonists of the estrogen receptor alpha (ER-alpha) signaling pathway in the presence of an antagonist (AID 1259383; calls by dose curve; further: top concentration of the series differs between compounds; nearly all actives have a fitted effect of over 15% in size)
# Sequence of Estrogen receptor (Homo sapiens) (P03372 whole entry, looked up): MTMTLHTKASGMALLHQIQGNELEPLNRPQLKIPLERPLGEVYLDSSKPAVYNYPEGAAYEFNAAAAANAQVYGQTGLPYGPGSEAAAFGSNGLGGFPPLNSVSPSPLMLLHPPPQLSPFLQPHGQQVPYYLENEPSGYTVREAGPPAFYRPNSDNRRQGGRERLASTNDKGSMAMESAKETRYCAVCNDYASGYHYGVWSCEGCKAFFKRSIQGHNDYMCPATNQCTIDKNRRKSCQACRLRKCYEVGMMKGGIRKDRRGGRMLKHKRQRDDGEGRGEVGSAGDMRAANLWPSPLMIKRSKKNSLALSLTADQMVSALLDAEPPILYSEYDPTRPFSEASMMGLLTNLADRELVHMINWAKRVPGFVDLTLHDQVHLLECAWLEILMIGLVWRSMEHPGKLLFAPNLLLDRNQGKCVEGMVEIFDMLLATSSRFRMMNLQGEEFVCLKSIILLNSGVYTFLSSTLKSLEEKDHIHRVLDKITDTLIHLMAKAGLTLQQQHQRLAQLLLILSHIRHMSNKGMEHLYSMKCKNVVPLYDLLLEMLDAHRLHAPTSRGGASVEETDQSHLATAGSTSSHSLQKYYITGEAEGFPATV
# Summary of the method: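 Cells are hormone-deprived for 5 days (charcoal-stripped FBS, no phenol red), plated for 24hr, spiked with 10.0nM ICI-182,780, then dosed at 15 concentrations. After 22hr at 37C, ONE-Glo luminescence reports ERE-luciferase activity.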
# [10] = qHTS assay to identify small molecule agonists or antagonists of the thyroid stimulating hormone receptor (TSHR) signaling pathway - wild type cell line counter screen (AID 1259384; calls by dose curve)
# Summary of the method: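 Wild-type Hek293 cells, 800/well, 18 h at 37C, then compound with Ro20-1724 for 30 min RT. cAMP by HTRF (cAMP-d2/anti-cAMP cryptate), 1 h RT, fluorescence read. 15 concentrations, triplicates.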
# [11] = qHTS assay to identify small molecule antagonists of the progesterone receptor (PR) signaling pathway - cell viability counter screen (AID 1346798); further: nearly all actives have a fitted effect of over 50% in size; further: potency means the concentration at half of the fitted maximal effect
# Summary of the method: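 Same-well multiplex: after 16 hr at 37C with compound and R5020 stimulation, HEK293T cells carrying a UAS-bla reporter received LiveBLAzer substrate (2 hr RT), then CellTiter-Glo (30 min RT) for luminescent viability.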
# [12] = qHTS assay to identify small molecule agonists of the progesterone receptor (PR) signaling pathway - cell viability counter screen (AID 1346799; calls by dose curve; further: nearly all actives have a fitted effect of over 45% in size)
# Summary of the method: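 Counter screen for cytotoxicity: compound-treated PR-UAS-bla HEK293T cells (16 hr, 37C, 5% CO2) were assayed with CellTiter-Glo, luminescence measured after 30 min at room temperature.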
# [13] = molecular target: Estrogen receptor beta (Homo sapiens) (UniProt Q92731); test: qHTS assay to identify small molecule antagonists of the estrogen receptor beta (ER-beta) signaling pathway (AID 1259378; active means well fitted inhibition curve with a large enough effect in the signal ratio in the repeat runs, not every such curve was filed as active; the % refers to the signal ratio)
# Sequence of Estrogen receptor beta (Homo sapiens) (Q92731 whole entry, looked up): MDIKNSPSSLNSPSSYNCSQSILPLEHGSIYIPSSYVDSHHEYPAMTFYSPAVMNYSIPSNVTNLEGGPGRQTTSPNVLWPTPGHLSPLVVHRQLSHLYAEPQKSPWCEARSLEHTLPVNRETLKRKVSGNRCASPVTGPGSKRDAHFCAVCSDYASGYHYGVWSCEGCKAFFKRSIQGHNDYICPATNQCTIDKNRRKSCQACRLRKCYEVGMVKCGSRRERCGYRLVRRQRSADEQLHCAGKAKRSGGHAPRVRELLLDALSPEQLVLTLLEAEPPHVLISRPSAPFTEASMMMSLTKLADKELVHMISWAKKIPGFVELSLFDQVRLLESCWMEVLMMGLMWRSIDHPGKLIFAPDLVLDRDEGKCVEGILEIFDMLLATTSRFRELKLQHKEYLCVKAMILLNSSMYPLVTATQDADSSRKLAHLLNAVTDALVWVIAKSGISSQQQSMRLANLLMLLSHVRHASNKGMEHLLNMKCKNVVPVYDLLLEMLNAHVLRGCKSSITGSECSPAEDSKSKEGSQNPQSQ
# Summary of the method: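 ER-beta-UAS-bla HEK293T cells in 2% charcoal-stripped FBS medium treated with compound plus 1nM final 17-beta-estradiol for 16 hr at 37C. Beta-lactamase reporter read by FRET substrate fluorescence after 2 hours at room temperature.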
# [14] = molecular target: Thyrotropin receptor (Homo sapiens) (UniProt P16473); test: qHTS assay to identify small molecule antagonists of the thyroid stimulating hormone receptor (TSHR) signaling pathway (AID 1259385; calls by dose curve; further: nearly all actives have a fitted effect of over 20% in size; further: potency means the concentration at half of the fitted maximal effect)
# Sequence of Thyrotropin receptor (Homo sapiens) (P16473 whole entry, looked up): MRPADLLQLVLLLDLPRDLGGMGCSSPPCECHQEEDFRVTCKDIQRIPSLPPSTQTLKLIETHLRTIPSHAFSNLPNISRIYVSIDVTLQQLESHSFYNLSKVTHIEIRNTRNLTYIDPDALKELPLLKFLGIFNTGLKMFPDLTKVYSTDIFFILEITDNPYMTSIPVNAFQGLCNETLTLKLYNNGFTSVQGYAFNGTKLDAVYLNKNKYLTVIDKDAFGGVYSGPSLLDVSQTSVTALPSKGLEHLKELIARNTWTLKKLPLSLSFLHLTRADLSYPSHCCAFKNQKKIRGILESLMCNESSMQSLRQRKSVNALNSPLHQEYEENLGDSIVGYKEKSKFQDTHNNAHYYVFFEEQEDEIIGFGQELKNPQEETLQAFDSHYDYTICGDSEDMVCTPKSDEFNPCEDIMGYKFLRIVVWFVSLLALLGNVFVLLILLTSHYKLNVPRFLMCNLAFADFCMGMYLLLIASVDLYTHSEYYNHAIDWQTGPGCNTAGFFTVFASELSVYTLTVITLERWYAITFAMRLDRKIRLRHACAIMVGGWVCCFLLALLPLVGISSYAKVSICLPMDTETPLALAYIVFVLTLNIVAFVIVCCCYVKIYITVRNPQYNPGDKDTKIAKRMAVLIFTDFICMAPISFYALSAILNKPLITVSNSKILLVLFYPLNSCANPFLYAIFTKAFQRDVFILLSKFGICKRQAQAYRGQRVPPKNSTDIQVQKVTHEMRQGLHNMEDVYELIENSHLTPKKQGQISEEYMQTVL
# Summary of the method: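 TSHR-HEK293 cells (800/well) plated 18 h, then compounds with Ro20-1724 and TSH at 1.5 ng/mL final, 30 min at room temperature. cAMP quantified by HTRF (cAMP-d2/anti-cAMP-cryptate, 1 h); 15 concentrations in triplicate.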
# [15] = molecular target: Progesterone receptor (Homo sapiens) (UniProt P06401); test: qHTS assay to identify small molecule agonists of the progesterone receptor (PR) signaling pathway (AID 1346784; calls by dose curve; further: nearly all actives have a fitted effect of over 30% in size)
# Summary of the method: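 Agonist mode, quantitative HTS format in a HEK 293T line expressing a UAS-controlled beta-lactamase reporter; 16 hr compound exposure at 37C in 2% charcoal-stripped FBS, then LiveBLAzer B/G FRET fluorescence.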
# [16] = molecular target: Thyrotropin-releasing hormone receptor (Homo sapiens) (UniProt P34981); test: qHTS assay to identify small molecule antagonists of the thyrotropin-releasing hormone receptor (TRHR) signaling pathway (AID 1346877; active means well fitted inhibition curve with a large enough effect in the repeat runs, not every such curve was filed as active; further: series mostly up to about 51 µM)
# Sequence of Thyrotropin-releasing hormone receptor (Homo sapiens) (P34981 whole entry, looked up): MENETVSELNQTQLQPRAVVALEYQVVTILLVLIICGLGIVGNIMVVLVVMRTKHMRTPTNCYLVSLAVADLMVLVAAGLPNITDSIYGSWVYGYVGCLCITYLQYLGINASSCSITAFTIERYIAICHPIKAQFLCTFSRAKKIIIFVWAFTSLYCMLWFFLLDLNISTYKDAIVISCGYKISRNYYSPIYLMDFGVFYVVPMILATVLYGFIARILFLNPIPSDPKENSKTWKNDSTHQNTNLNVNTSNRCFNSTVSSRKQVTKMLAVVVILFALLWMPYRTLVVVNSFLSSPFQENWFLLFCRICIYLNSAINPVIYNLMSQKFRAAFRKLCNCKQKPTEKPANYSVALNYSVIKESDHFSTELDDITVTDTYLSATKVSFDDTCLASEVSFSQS
# Summary of the method: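 Cells (TRHR-HEK293) are plated and kept 18 h at 37 °C/5% CO2. A calcium-sensitive dye is added for 2 h, compound follows for 5 min at room temperature, and TRH is then given at 1 nM final.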
# [17] = molecular target: Thyrotropin-releasing hormone receptor (Homo sapiens) (UniProt P34981); test: qHTS assay to identify small molecule agonists of the thyrotropin-releasing hormone receptor (TRHR) signaling pathway (AID 1346891; calls by dose curve;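 further: HEK293 cells expressing TRHR with calcium dye readout; series mostly up to about 58 µM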)
# Summary of the method: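 Agonist-mode calcium mobilisation screen: TRHR-transfected HEK293 cells cultured overnight (18 h), dye-loaded for 2 h at 37 °C, exposed to compounds, and monitored by fluorescence for 3 min.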
# [18] = molecular target: Androgen receptor (Homo sapiens) (UniProt P10275); test: qHTS assay to identify small molecule agonists of the androgen receptor (AR) signaling pathway in the presence of an antagonist (AID 1259381; calls by dose curve; further: nearly all actives have a fitted effect of over 15% in size)
# Sequence of Androgen receptor (Homo sapiens) (P10275 whole entry, looked up): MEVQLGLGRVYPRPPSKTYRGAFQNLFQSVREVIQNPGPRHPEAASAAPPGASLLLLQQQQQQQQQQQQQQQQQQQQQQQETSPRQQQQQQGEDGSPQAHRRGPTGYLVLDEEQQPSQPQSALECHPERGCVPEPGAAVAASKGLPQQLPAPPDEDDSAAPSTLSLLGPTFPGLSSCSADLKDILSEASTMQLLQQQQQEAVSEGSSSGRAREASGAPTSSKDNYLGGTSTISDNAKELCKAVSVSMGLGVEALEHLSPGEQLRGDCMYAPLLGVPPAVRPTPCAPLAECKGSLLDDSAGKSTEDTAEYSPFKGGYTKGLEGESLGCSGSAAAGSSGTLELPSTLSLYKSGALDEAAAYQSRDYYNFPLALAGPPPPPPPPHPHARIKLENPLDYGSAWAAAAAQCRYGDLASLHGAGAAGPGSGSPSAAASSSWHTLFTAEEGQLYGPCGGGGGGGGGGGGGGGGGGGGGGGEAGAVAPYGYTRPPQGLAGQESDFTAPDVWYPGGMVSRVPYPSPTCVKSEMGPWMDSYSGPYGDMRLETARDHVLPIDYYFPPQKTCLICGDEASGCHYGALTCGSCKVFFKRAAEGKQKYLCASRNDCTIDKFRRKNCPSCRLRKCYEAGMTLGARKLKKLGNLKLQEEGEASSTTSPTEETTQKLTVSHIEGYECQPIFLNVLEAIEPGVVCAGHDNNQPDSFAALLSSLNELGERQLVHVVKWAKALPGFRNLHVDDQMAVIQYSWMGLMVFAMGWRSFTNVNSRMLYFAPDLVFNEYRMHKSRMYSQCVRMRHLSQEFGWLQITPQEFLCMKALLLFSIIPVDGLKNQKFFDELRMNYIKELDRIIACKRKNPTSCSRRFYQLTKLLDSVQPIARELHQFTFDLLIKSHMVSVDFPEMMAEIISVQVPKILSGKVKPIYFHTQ
# Summary of the method: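 Cells are MDA-kb2 (human breast carcinoma, MMTV-luc, AR/GR responsive). Nilutamide is present at 3.0uM final throughout; compounds are added at 15 concentrations and incubated 16hr at 37C before ONE-Glo luminescence detection.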
Compound,Potency [1],Potency [2],outcome [3],Potency [4],Potency [5],outcome [6],outcome [7],outcome [8],Potency [9],outcome [10],Potency [11],Potency [12],Potency [13],Potency [14],Potency [15],outcome [16],Potency [17],Potency [18]
CCN(CC)C(=O)N(CC)CC,inactive,inactive,inactive,inactive,inactive,inactive,inactive,inactive,,,,,,,,,,
CC1(C)O[C@@H]2C[C@H]3[C@@H]4CCC5=CC(=O)CC[C@]5(C)[C@@]4(F)[C@@H](O)C[C@]3(C)[C@]2(C(=O)CCl)O1,inactive,,inactive,,,inactive,inactive,inactive,inactive,inactive,inactive,inactive,,,,,,
Cc1ccc(C)c(N)c1,inactive,inactive,inactive,,inactive,inactive,inactive,inactive,inactive,inactive,inactive,inactive,inactive,inactive,inactive,inactive,inactive,
CN1[C@@H]2CC[C@H]1CC(OC(=O)c1c[nH]c3ccccc13)C2 (stereo not given in full),inactive,inactive,inactive,inactive,,inactive,inactive,inactive,,inactive,inactive,,inactive,inactive,,inactive,inactive,
O=C(O)[C@@H]1CSCN1,inactive,inactive,inactive,inactive,inactive,inactive,inactive,inactive,,inactive,inactive,inactive,,inactive,inactive,,,
CCc1cc(Cl)c(OC)c(C(=O)NC[C@@H]2CCCN2CC)c1O,inactive,,inactive,inactive,inactive,inactive,inactive,inactive,inactive,,inactive,,,,inactive,,,
OCC(CBr)(CBr)CBr,inactive,inactive,inactive,inactive,34.2 µM (active),inactive,inactive,inactive,inactive,inactive,inactive,,,inactive,inactive,inactive,inactive,
Oc1ccccc1C=NCc1ccccc1,inactive,inactive,inactive,,inactive,inactive,inactive,inactive,,inactive,inactive,inactive,inactive,inactive,inactive,inactive,inactive,
Cc1nc(-c2ccccn2)ncc1C(=O)Nn1cc(C)c2cc(F)ccc21,inactive,,,inactive,,inactive,inactive,inactive,inactive,inactive,30.6 µM (active),,,inactive,inactive,inactive,inactive,inactive
C=CCc1cc(OC)c(O)c(C(=O)NCCO)c1,inactive,inactive,inactive,inactive,inactive,inactive,inactive,inactive,inactive,inactive,inactive,inactive,,inactive,inactive,,,
CCN1CC(CCN2CCOCC2)C(c2ccccc2)(c2ccccc2)C1=O (stereo not given),inactive,inactive,inactive,,inactive,inactive,inactive,inactive,,inactive,inactive,inactive,inactive,inactive,inactive,inactive,inactive,
CCN(CC)CCNC(=O)COc1ccc(Cl)cc1,inactive,inactive,inactive,inactive,inactive,inactive,inactive,inactive,inactive,inactive,inactive,inactive,,inactive,inactive,inactive,inactive,
CCCCOc1cc(C(=O)NCCN(CC)CC)c2ccccc2n1,,,inactive,inactive,,inactive,inactive,inactive,,inactive,,,,,,inactive,inactive,
CCCCCCOc1ccc(N)cc1,inactive,17.2 µM (active),,,,inactive,inactive,inactive,,,inactive,inactive,,,,,,
CCCOc1ccc2c(c1)CC[C@@H]1[C@@H]2CC[C@]2(C)C(OC)CC[C@@H]12 (stereo not given in full),inactive,,inactive,inactive,15 µM (active),inactive,inactive,inactive,inactive,inactive,inactive,,inactive,inactive,,inactive,inactive,inactive
O=[N+]([O-])c1nccn1CO[C@@H](CO)[C@H](O)CO,inactive,,inactive,inactive,,inactive,inactive,inactive,,inactive,inactive,inactive,inactive,inactive,,inactive,inactive,
O=C(O)[C@@H](O)[C@H](O)[C@H](O)[C@@H](O)C(=O)O,inactive,inactive,inactive,inactive,,inactive,inactive,inactive,,inactive,inactive,inactive,,inactive,,inactive,inactive,
ClC(Cl)Cl,inactive,,inactive,inactive,,inactive,inactive,inactive,,inactive,,,inactive,inactive,inactive,,,
CCN(CC)CCOc1ccc(Cc2ccccc2)cc1,inactive,,inactive,inactive,,inactive,inactive,inactive,inactive,inactive,inactive,inactive,,29.8 µM (active),inactive,,,
C[C@]12C(=O)OC(=O)[C@H]1[C@H]1C=C[C@@H]2C1,inactive,inactive,inactive,inactive,inactive,inactive,inactive,inactive,inactive,inactive,inactive,inactive,,,inactive,inactive,inactive,
